Experimental data reported in PubChem BioAssay AID614 (Sanford-Burnham Center for Chemical Genomics, 2007).
Hit rate of the full screen: of about 21,000 compounds, fewer than 10 were called active.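 How the source made its calls: active means inhibition above 50% at the 20 µM single-dose screen; inactive means the rest.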 These entries were drawn from the full list.

Each molecule was assayed against Alkaline phosphatase, tissue-nonspecific isozyme (Homo sapiens) (UniProt P05186) (assay: blockers of alkaline phosphatase TNAP activity – biochemical, colorimetric, phosphate release readout, primary screen (AID 614)). Conditions: purified TNAP, pNPP, malachite green phosphate absorbance; at 20 µM; stronger effect = higher value.
Chain of Alkaline phosphatase, tissue-nonspecific isozyme (Homo sapiens) (P05186 whole entry, looked up): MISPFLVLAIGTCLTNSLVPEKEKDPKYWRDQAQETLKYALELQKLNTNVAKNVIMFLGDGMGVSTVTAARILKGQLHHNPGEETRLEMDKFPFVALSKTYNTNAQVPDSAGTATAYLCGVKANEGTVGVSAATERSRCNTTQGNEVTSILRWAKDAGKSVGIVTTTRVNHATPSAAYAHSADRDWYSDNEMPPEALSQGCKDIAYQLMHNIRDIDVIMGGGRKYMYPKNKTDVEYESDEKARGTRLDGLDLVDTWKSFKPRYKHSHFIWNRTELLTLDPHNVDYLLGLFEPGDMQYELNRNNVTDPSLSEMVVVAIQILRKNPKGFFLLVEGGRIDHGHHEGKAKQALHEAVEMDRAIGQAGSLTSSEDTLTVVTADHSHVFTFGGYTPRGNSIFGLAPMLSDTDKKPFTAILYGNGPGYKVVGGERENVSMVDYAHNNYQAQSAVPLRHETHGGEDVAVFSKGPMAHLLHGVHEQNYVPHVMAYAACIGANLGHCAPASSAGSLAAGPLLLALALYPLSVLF
With `CC1CCN(C(=O)Cn2cc(C(=O)c3ccco3)c3ccccc32)CC1` the inhibition was 14.2% (inactive). With `O=C(c1ccccc1)N1CCN(C(=O)N2CCCCC2)CC1` the inhibition was -5.7% (inactive). With `CC1C(c2ccccc2)=[N+]([O-])C2(CCCC2)N1O` (stereo unspecified) the inhibition was 12.6% (inactive). In the case of `Cc1nonc1OCCn1nnnc1N`, the inhibition is reported as 8.7% (inactive). In the case of `O=C(OC(C(=O)NC1CCCC1)c1ccc(F)cc1)c1ccno1` (stereo unspecified), the inhibition is reported as 0% (inactive). For `CCc1ccccc1NC(=O)CSc1nnc([C@@H](NC(=O)OC(C)(C)C)C(C)C)o1`, the inhibition was 4.3% (inactive). In the case of `CC1OC2C(OC1C)N(S(C)(=O)=O)CCN2S(C)(=O)=O` (stereo unspecified), the inhibition is reported as 10% (inactive). `O=C(CCN1C(=O)c2ccccc2C1=O)Nc1ccncc1` was tested, and the inhibition was 7.9% (inactive). For `CCOC(=O)CSc1nc2sc3c(c2c(=O)[nH]1)CC(C)(C)OC3`, the inhibition was -12.8% (inactive). With `COc1ccc(-c2cc(C(F)(F)F)n3nc(C(=O)N4CCOCC4)c(Cl)c3n2)cc1` the inhibition was 6% (inactive). With `C=C(Br)Cn1c(CCCC)nc2ccccc21` the inhibition was 0% (inactive). `COc1ccc(Br)cc1/C=N/n1c(C)nnc1C` was tested, and the inhibition was 8.2% (inactive). For `CCC(=O)Nc1sc(C(=O)N2CCCCC2)c(C)c1C#N`, the inhibition was -23.7% (inactive). `CCCCNc1nc2ccccc2nc1NS(=O)(=O)c1cccs1` was tested, and the inhibition was 1.2% (inactive). `COc1cc(C2C(C(=O)c3sc(C)nc3C)=C(O)C(=O)N2CCN(C)C)cc(OC)c1OC` (stereo unspecified) was tested, and the inhibition was 13% (inactive). For `Cc1cc(C)c(C#N)c(SCc2ccccc2C(=O)O)n1`, the inhibition was -0.3% (inactive). `CCCCc1nc2ccccc2c(=O)n1NC(=O)c1c(O)c2cccc3c2n(c1=O)CC3` was tested, and the inhibition was 4.4% (inactive). For `Cc1ccc2cc(C#N)c(SCC(=O)NCC3CCCO3)nc2c1C` (stereo unspecified), the inhibition was 8.6% (inactive). `COc1ccc2c(c1OC)C(=O)OC2c1c(O)nc(SC)n(-c2ccccc2)c1=O` (stereo unspecified) was tested, and the inhibition was -0.7% (inactive). In the case of `Cc1ccc2c(NC(=O)C3CC3)cccc2n1`, the inhibition is reported as 9.9% (inactive). In the case of `O=c1c(F)cn(C2CCCO2)c(=O)n1Cc1ccccc1Cl` (stereo unspecified), the inhibition is reported as 7.7% (inactive). `COCCNC(=O)c1ccccc1-c1nc(-c2ccccc2Cl)no1` was tested, and the inhibition was 1.6% (inactive). In the case of `Cc1cc(C)nc(N(C#N)CC(=O)Nc2ccccc2)n1`, the inhibition is reported as -15.3% (inactive). With `CCCCNC(=O)CSc1nccn1Cc1ccccc1` the inhibition was 10.7% (inactive). For `CCC(C)NC(=O)N[C@@H](CCSC)C(=O)O` (stereo partly specified), the inhibition was 8.1% (inactive). With `O=C(Nc1cnccn1)c1cccnc1` the inhibition was 6.7% (inactive). In the case of `COc1ccc(-c2n[nH]c(C)c2-c2ccc(OC)c(OC)c2)c(O)c1`, the inhibition is reported as 7.2% (inactive). With `c1nc(COc2nsnc2N2CCOCC2)cs1` the inhibition was 5.5% (inactive). With `Cc1cc2ccccc2n2c(SCC(=O)N3CCN(C(=O)c4ccco4)CC3)nnc12` the inhibition was 12.5% (inactive). `CC(=O)Nc1cccc2c1[n+]([O-])c(C)c(C)[n+]2[O-]` was tested, and the inhibition was 2.9% (inactive). In the case of `N#CCCN(CCC#N)c1nnc(-c2ccccc2)s1`, the inhibition is reported as 0% (inactive). With `COc1ccc(Cn2cccc(NC(=O)Nc3ccc(C#N)cc3)c2=O)cc1` the inhibition was 10.4% (inactive). `CCOC(=O)CNC(=O)CSc1nnc(COc2ccc(Cl)cc2)n1CC` was tested, and the inhibition was 10.6% (inactive). With `CCc1nnc(NC(=O)c2nc3nccc(C)n3n2)s1` the inhibition was -4.2% (inactive). For `CNC(=O)c1cc2c(ccc3ccccc32)oc1=N`, the inhibition was 5.2% (inactive). `CCN(c1ccccc1)S(=O)(=O)c1cccc(C(=O)O)c1` was tested, and the inhibition was 1.1% (inactive). For `CN(C)c1nc2n(c(=O)n1)CCO2`, the inhibition was -3% (inactive). `COc1ccccc1NC(=O)C1=C(C)NC2=C(C(=O)CCC2)C1c1ccc(C)o1` (stereo unspecified) was tested, and the inhibition was -1.3% (inactive). In the case of `C=CCc1cccc2cc(C(=O)N3CCN(C(=O)OCC)CC3)c(=O)oc12`, the inhibition is reported as 5.5% (inactive). In the case of `CC1Cc2ccccc2N1C(=O)CSc1nnc(-c2ccc(S(=O)(=O)N3CCCCC3)cc2)o1` (stereo unspecified), the inhibition is reported as 12.2% (inactive). `O=c1oc2c(CN3CCCCC3)c(O)ccc2c2c1CCCCC2` was tested, and the inhibition was 8.2% (inactive). With `CCn1c(SCC(=O)Nc2cc(C)c(Cl)cc2OC)nnc1-c1ccco1` the inhibition was 10.5% (inactive). In the case of `O=C(NC1CCCCC1)n1c(=O)oc2cc(S(=O)(=O)N3CCCCC3)ccc21`, the inhibition is reported as 6.7% (inactive). With `Cn1c(SCC(=O)OC2CCCCC2)nnc1-c1ccc(S(=O)(=O)N2CCCC2)cc1` the inhibition was 10.3% (inactive). For `O=C(NCc1cn2ccsc2n1)Nc1cccc(Cl)c1`, the inhibition was 0.5% (inactive). For `CCC1(C)N(O)C(C)(C)C(c2ccc(OC)cc2)=[N+]1[O-]` (stereo unspecified), the inhibition was 8.5% (inactive). With `CCc1c(O)nc(SCC(=O)N2CCCCC2)n(-c2ccccc2C)c1=O` the inhibition was 2.1% (inactive). `Cc1ccc(C(C(=O)NCc2ccco2)N(CC2CCCO2)C(=O)Cn2nnc3ccccc32)cc1` (stereo unspecified) was tested, and the inhibition was 8.3% (inactive). With `CC(C)=C(NC(=O)c1ccco1)C(=O)NCCc1nc2ccccc2[nH]1` the inhibition was 9.6% (inactive). For `O=C(O)CCC(=O)N(Cc1ccco1)c1nc(-c2ccccc2)cs1`, the inhibition was 7.9% (inactive). With `COC(=O)COc1ccc(S(=O)(=O)Nc2ccc(NC(C)=O)cc2)cc1` the inhibition was 11.9% (inactive). With `CCc1cccc(C)c1NC(=O)CSc1nnc(-c2ccco2)n1N` the inhibition was 7.1% (inactive). For `C/C(O)=C\c1nc(=O)c2c(C)cc(C)nc2n1-c1ccccc1`, the inhibition was 10.5% (inactive). With `COc1ccccc1N1CCN(C(=O)c2ccc(S(=O)(=O)N3CCCCC3)cc2)CC1` the inhibition was 11.7% (inactive). `Cc1ccc(C(C)C)c(OCc2nnc(SCC(=O)Nc3nccs3)n2C)c1` was tested, and the inhibition was -5.7% (inactive). With `NC(=O)C1CCN(C2OC(=O)c3ccccc32)CC1` (stereo unspecified) the inhibition was 0% (inactive). With `O=C(CSc1nnnn1-c1ccc2c(c1)CCC2)Nc1ccc2c(c1)OCCO2` the inhibition was -0.8% (inactive). `O=C(CNCCO)NC12CC3CC(CC(C3)C1)C2` was tested, and the inhibition was 0% (inactive). For `Cc1nc(NC(CC(C)C)C(=O)O)c2nc(C)oc2n1` (stereo unspecified), the inhibition was -15% (inactive). `O=C1c2oc3ccc(Br)cc3c(=O)c2C(c2cccc(F)c2)N1CCO` (stereo unspecified) was tested, and the inhibition was 10.1% (inactive). With `CC(C)C(=O)N1CCN(CCN=CC2=C(O)CC(c3ccco3)CC2=O)CC1` (stereo unspecified) the inhibition was 2.1% (inactive). With `CCOC(=O)c1c(NC(=O)CSc2nnc(C)c(=O)[nH]2)sc2c1CCC2` the inhibition was 10.5% (inactive). With `COC(=O)C(NC(C)=O)(Nc1nc2c(s1)CCCC2)C(F)(F)F` (stereo unspecified) the inhibition was 10.6% (inactive). In the case of `CC1Cc2ccccc2N1C(=O)CSc1nc2ccccc2o1` (stereo unspecified), the inhibition is reported as 14% (inactive). `CCCn1c(SCC(N)=O)nnc1C(C)C` was tested, and the inhibition was 3.8% (inactive). `COC(=O)CNC(=O)c1ccc2c(c1)S(=O)(=O)c1ccccc1C2=O` was tested, and the inhibition was 14.1% (inactive). In the case of `O=C(Oc1ccccc1)c1ccc2nccnc2c1`, the inhibition is reported as 8.8% (inactive). `CC(Sc1nncs1)C(=O)NCc1ccc2c(c1)OCO2` (stereo unspecified) was tested, and the inhibition was 18.9% (inactive). With `C=CCn1c(C2CC(=O)N(c3ccc(C)cc3)C2)nc2ccccc21` (stereo unspecified) the inhibition was 8.4% (inactive). For `c1ccc2c(CNn3cnnc3)cccc2c1`, the inhibition was 4% (inactive). In the case of `O=c1cc(CSc2ccc(Cl)cc2)nc(N2CCOCC2)[nH]1`, the inhibition is reported as -11.8% (inactive). With `CCCc1nc2c3cnn(-c4cccc(Cl)c4)c3ncn2n1` the inhibition was -13.7% (inactive). In the case of `Cn1c(=O)c2c(nc(OCc3cccnc3)n2Cc2ccccc2)n(C)c1=O`, the inhibition is reported as 0% (inactive). With `O=C(CCCC(=O)N(CC(=O)NC1CCCC1)Cc1ccccc1Cl)Nc1ccccn1` the inhibition was 10.7% (inactive). `CC12C(=O)N(n3cnnc3)C(=O)C1C1C=CC2C1` (stereo unspecified) was tested, and the inhibition was -18.4% (inactive). `Cn1cnc2c1c(=O)n(Cc1c(Cl)cccc1Cl)c(=O)n2C` was tested, and the inhibition was 7.6% (inactive). `COc1ccc(-n2c(C)nc3c(cnn3-c3ccccc3)c2=O)cc1` was tested, and the inhibition was -8.2% (inactive). `CC(=O)Nc1ccc(S(=O)(=O)N2CCCC2C(=O)O)cc1` (stereo unspecified) was tested, and the inhibition was 10.8% (inactive). `COCCn1nnnc1C(c1ccccc1Cl)N1CCN(c2ccccc2OC)CC1` (stereo unspecified) was tested, and the inhibition was 8.5% (inactive). With `CC(Cc1cccs1)NC(=O)NC1CCCCC1` (stereo unspecified) the inhibition was 10% (inactive). `CS(=O)(=O)N(CC(=O)N1CCN(c2cccc(Cl)c2)CC1)c1ccccc1` was tested, and the inhibition was 0% (inactive). In the case of `O=C(CSc1nnc(-c2cccnc2)n1Cc1ccco1)c1ccc(Cl)cc1`, the inhibition is reported as 8.1% (inactive). With `CCN1C(=O)/C(=C\N2CCN(c3ccccc3)CC2)SC1=S` the inhibition was 10.1% (inactive). For `O=C(Nc1c(-c2ccccc2)nc2c(Br)cc(Br)cn12)c1ccco1`, the inhibition was 9.2% (inactive). `Cc1ccc(C2(c3ccc(C)cc3)NC(=O)N(Cc3c(C)noc3C)C2=O)cc1` was tested, and the inhibition was -2% (inactive). In the case of `COC(=O)[C@H](C)NC(=O)Nc1ccc(OC(F)(F)F)cc1`, the inhibition is reported as 4.2% (inactive). For `Cc1csc(NC(=O)CN2CCCCCC2)n1`, the inhibition was 14.8% (inactive). In the case of `COc1ccc(-c2nc3n(c2Br)CCC3)cc1`, the inhibition is reported as 0% (inactive). `CCOC(=O)N1CCN(C(=O)C2CCN(S(C)(=O)=O)CC2)CC1` was tested, and the inhibition was -0.3% (inactive). `O=S(=O)(NCc1ccccn1)c1ccc(Br)s1` was tested, and the inhibition was -2.3% (inactive). For `COCCNC(=O)CN(C(=O)CCC(=O)Nc1cc(C)on1)c1ccc(C)cc1C`, the inhibition was 14.4% (inactive). With `CN1CCN(S(=O)(=O)c2ccc(NC(=O)C3CCCO3)cc2)CC1` (stereo unspecified) the inhibition was 11.5% (inactive). With `C=CCNc1nc(C)nc(OC)n1` the inhibition was -2.9% (inactive). With `CCc1cc(=O)oc2cc(C)cc(OC(C)C(=O)O)c12` (stereo unspecified) the inhibition was 8.6% (inactive). With `O=S(=O)(O)c1nc2ccccc2n1Cc1ccc(Cl)cc1Cl` the inhibition was 0% (inactive). For `CCNC(=O)CCc1nc(-c2ccc(C(C)(C)C)cc2)no1`, the inhibition was 2% (inactive). With `CC1(C)Oc2ccc(C(=O)N3CCOCC3)cc2N(CC(=O)Nc2ccccc2)C1=O` the inhibition was -16.7% (inactive). For `COc1cccc(C2/C(=C(/O)c3ccc(F)cc3)C(=O)C(=O)N2CCN(C)C)c1` (stereo unspecified), the inhibition was 0.4% (inactive). For `Cc1cccc(N)c1SC1CCCCC1O` (stereo unspecified), the inhibition was 9.2% (inactive). `CC(C)(C)n1nnc(CCc2nnn(C(C)(C)C)n2)n1` was tested, and the inhibition was 0.3% (inactive). With `CCOC(=O)CSc1nnc(NC(=O)c2cccc(S(=O)(=O)N3CCCC3)c2)s1` the inhibition was 9.6% (inactive).
